# Assay outcomes as filed in PubChem.
# Shiga toxin inh = blocks Shiga toxin action in Vero cells | 290,000 tested, 9.2% active | Vero cells, Shiga toxin protein synthesis inhibition reporter | inhibition, % at 38.7 µM; in the data active means inhibition mostly above about 28%, no sharp cut-off; inactive means mostly below about 43%; further: 0% is about no effect
# Sm TGR block = blocks Schistosoma mansoni thioredoxin glutathione reductase; purified TGR, DTNB reduction, TNB absorbance 405 nm; AID 485364; Potency, µM (series often up to 114 µM), for the others: top-dose activity change, negative = inhibition, actives largely listed as inhibitors; Q962Y6; 360,000 tested, 3% active; active means well fitted inhibition curve with a large enough effect; inconclusive means small, poorly fitted or top-dose-only effect; inactive means no such curve, though single readings can be large or run the other way; further: potency means the concentration at half of the fitted maximal effect; on the % scale 0 is the no-effect control and ±100 the full control effect; nearly all actives have a fitted effect of over 60% in size
#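 Kinetic colorimetric format: TGR-catalysed, NADPH-driven DTNB reduction monitored via TNB absorbance. Enzyme dispensed at 20 nM; compound exposure 15 min at room temperature before reaction start.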
# CHX counter = counter-screen hit for Shiga toxin inhibitors, cycloheximide; max response, %; cell reporter, cycloheximide protein synthesis inhibition counterscreen; 300,000 tested, 12% active; in the data active means max response mostly above about 13%, no sharp cut-off; inactive means mostly below about 14%; further: read at 38.3 µM for the half of the compounds with a filed dose; 0% is about no effect
# FMDV inh = antivirals against foot and mouth disease virus; 410,000 tested, 1.2% active; Potency, µM (doses to about 57.9 µM), for the others: at the top dose activity change, negative = inhibition, usual class: inhibitors; FMDV antiviral cell-based qHTS; calls by dose curve; tested in HEK293T cells; further: read-out not given here; potency means the concentration at half of the fitted maximal effect; on the % scale 0 is the no-effect control and ±100 the full control effect; nearly all actives have a fitted effect of over 45% in size
# Active calls of the source: *; ? = inconclusive; · = not tested or not shown. Sampled rows, rich in hits. Any-hit rate of the full collection: about 12%.
SMILES,Shiga toxin inh,Sm TGR block,CHX counter,FMDV inh
COc1ccc(NC(=O)N2CCc3ccccc3C2)cc1,78*,8%,63*,40%
COc1ccccc1CN1CCC2(CCC(CNC(=O)c3ccccc3N(C)C)O2)CC1 (stereo not given),·,·,·,-3%
COc1ccc(/C=C(\NC(=O)c2ccc(OC)cc2)C(=O)Nc2ccc(C(=O)O)cc2)cc1,1,0%,1,-8%
OC(c1ccc2c(c1)CN(Cc1c[nH]c3ccccc13)CCO2)c1ccccn1 (stereo not given),·,·,·,3%
O=C(c1cn(-c2ccccc2)nc1-c1cccs1)N1CCN(c2ccccn2)CC1,43*,-1%,16*,-3%
COc1cccc(NC(=O)c2csc3c2CCCC3)c1,104*,·,40*,44%
CC(C)(C)c1ccc(OC(=O)N2CCOCC2)cc1,69*,-6%,45*,30%
COc1ccc(CCNC(=O)c2nc(SCc3ccccc3F)ncc2Cl)cc1OC,·,0%,·,?
Cc1ccsc1/C=N/NC(=O)Cc1ccc(Cl)cc1,19,4%,9,-3%
CC(C)(C)c1ccc(S(=O)(=O)NCc2ccccn2)cc1,48,-5%,18*,33%
O=[N+]([O-])/C=C/c1c(Cl)cccc1Cl,·,·,·,7.9µM*
CC(=O)Nc1ccc(Oc2ccc([N+](=O)[O-])cc2Cl)cc1,-3,2%,2,?
Cn1nnc2c[n+](CC(=O)c3ccc4ccccc4c3)cc(Br)c21,29,?,15*,?
NC(=O)c1ccsc1NC(=O)COc1ccccc1,86*,9%,42*,66%
CC(=O)c1ccccc1-c1ccc2c(c1)CC(CNC(=O)Cc1c[nH]c3ccccc13)O2 (stereo not given),·,·,·,0%
O=C(COc1ccccc1F)Nc1ccccc1C(=O)OCc1cc(=O)n2nc(C3CC3)sc2n1,·,8%,·,-20%
COc1cc2oc(=O)cc(-c3ccc(-c4ccc(OC(F)(F)F)cc4)cc3)c2c(OC)c1OC,70*,·,24,0%
CC(C)(C)c1csc(Sc2ccc([N+](=O)[O-])cn2)n1,50*,?,23*,-14%
Cc1ccc(C)n1-c1ccc(C(=O)O)cc1,18,18µM*,6,·
COc1ccc2occ(C(=O)c3cccs3)c2c1,96*,2%,40*,32%
CCOc1ccc(CN2CCc3nc(N4CCN(c5ccccc5OC)CC4)ncc3C2)cc1OC,·,0%,·,20µM*
CN(Cc1ccccc1)Cc1cc(=O)oc2ccccc12,·,·,·,18%
CCc1nnc(SCc2ccc(F)cc2Cl)c2cc3sc(C)cc3n12,·,6%,·,-13%
CCc1ccc(NC(=O)c2cnn(-c3c(C)cccc3C)c2C2CCN(C(=O)OC(C)(C)C)CC2)cc1,·,9%,·,0%
C/C(=N\Nc1nc2c(s1)CCCC2)c1ccc(Cl)cc1,116*,-32%,83*,?
SMILES,Shiga toxin inh,Sm TGR block,CHX counter,FMDV inh
COc1cccc(NC(=O)Nc2cc(NC(=O)Nc3cccc(OC)c3)c(C)nc2C)c1,-5,6%,6,-17%
CCNc1ccccc1CP(=O)(c1ccccc1)c1ccccc1O (stereo not given),1,0.5µM*,-4,2%
CN(C)S(=O)(=O)N1CCN(c2ccnc3cc(Cl)ccc23)CC1,10,-9%,4,0%
Cc1csc(NC(=O)C2COc3ccccc3O2)n1 (stereo not given),22,-2%,13*,13µM*
COc1ccc(OCCNC(=O)c2ccc(C)cc2)cc1,56*,20%,29*,17%
CCCCN(CC)C(=O)c1cc2cc3ccc(OC)cc3nc2o1,80*,6%,27*,7%
Cc1nc(Nc2ccc(S(N)(=O)=O)cc2)sc1C(=O)Nc1ccccc1,-9,8%,-2,?
COc1ccc(C(CC(=O)O)NC(=O)c2cc3ccccc3oc2=O)cc1OC (stereo not given),·,0%,·,-17%
Cc1cc(C)c2c(NC(=O)c3ccccc3Cl)c(C(=O)NCc3ccc(Cl)cc3)sc2n1,·,-5%,·,-25%
COc1cccc(NC(=O)CSc2nc3ccccc3nc2N2CCCC2)c1,57*,-17%,37*,3%
Cc1ccccc1CC(=O)N1CCN(C(=O)C2CCCO2)CC1 (stereo not given),-19,-4%,2,-2%
CCn1c(CNC(=O)c2ccc(OC)cc2)nnc1SCC(=O)Nc1cccc(C)c1,·,-8%,·,-9%
COc1ccccc1/C=N/NC(=O)c1ccccc1Cl,3,19%,15,29%
Cn1cccc1/C=N/NC(=O)c1cc2ccccc2cc1O,67*,-3%,21*,33%
COc1cccc(CNC(=O)c2ccc3nc(CCc4ccccc4)oc3c2)c1OC,·,0%,·,1%
CCc1ccc(OCC(=O)N/N=C(\C)c2ccc(OC(F)F)cc2)cc1,31,-12%,-1,-10%
O=C(NCC1Cc2cccc(-c3ncccn3)c2O1)c1cccc(-c2ccccc2F)c1 (stereo not given),·,·,·,18%
CCOc1cc(C2C(C(=O)OC)=C(C)N=C3SC(C)C(=O)N32)ccc1OC(C)=O (stereo not given),0,0%,-3,-5%
NC(=O)c1nsc(C(=O)N(c2cccc(F)c2)C(C(=O)NCC2CCCO2)c2c[nH]c3ccccc23)c1N (stereo not given),36,18µM*,1,9%
Cc1cccc(CSc2cn(CC(=O)N3CCCCC3)c3ccccc23)c1,·,2%,·,24%
NS(=O)(=O)c1ccc(NC(=O)/C=C/c2ccco2)cc1,22,6.3µM*,13,7%
Cn1c2ccccc2c(=O)c2c(=O)n(C3CCCCCC3)c(C3CCCCC3)nc21,-13,-3%,-6,25µM*
CCCCN(CC)C(=O)c1nn(C)c2c1CSc1ccccc1-2,·,45µM*,·,1%
O=C(O)CCCNc1cc(N2CCN(C(=O)c3ccco3)CC2)c2noc3c2c1C(=O)c1ccccc1-3,1,6.3µM*,-7,8%
C/C(=N\NC(=O)COc1ccccc1[N+](=O)[O-])c1cccs1,66*,-4%,43*,11%
SMILES,Shiga toxin inh,Sm TGR block,CHX counter,FMDV inh
CCCc1nnc(NC(=O)c2cc3ccccc3o2)s1,41,-1%,13*,0%
COc1cccc(-c2ccc3ncnc(NCCNC(C)=O)c3c2)c1,·,·,·,-13%
Clc1ccc(OCc2cc(-c3ccccc3)no2)c(Cl)c1,69*,-6%,40*,-58%
CCN(CC(=O)Nc1ccc2c(c1)OCCO2)CC(=O)Nc1ccc(C)c([N+](=O)[O-])c1,·,·,·,28%
O=C(c1ccccc1)[C@@H]1[C@@H]2C(=O)N(c3ccc(F)cc3)C(=O)[C@@H]2C2CCCN21 (stereo not given in full),25,?,1,-16%
O=C1CN(C(=O)COc2ccc(Cl)c(Cl)c2)c2ccccc2N1,·,0%,·,-12%
O=C(CCc1ccccc1)Nc1ccc2c(c1)OCCO2,67*,-3%,48*,3%
COc1ccc(CCNC(=O)CSc2cn(CCNC(=O)c3ccccc3F)c3ccccc23)cc1OC,·,2%,·,?
Cc1cccc(NC(=O)C(=O)NCC(c2cccnc2)N2CCOCC2)c1 (stereo not given),·,12%,·,-8%
CCCN(CCC)S(=O)(=O)c1cccc(C(=O)N=c2sccn2C)c1,7,11%,-2,-10%
Cc1cc(Oc2ccc(=O)[nH]n2)nc(Cl)n1,47*,5%,35*,-1%
O=C(Nc1nc(-c2ccccn2)cs1)c1ccc(-c2ccccc2F)o1,·,25µM*,·,12%
CCOC(=O)c1sc(=NC(=O)c2ccc(C)cc2)n(C)c1C,71*,12%,52*,97%
